# Source: a collection of fitness landscapes (doi:10.1016/j.celrep.2020.107928)
# In all, about 81,000 sequences were measured (“one-hybrid fitness for binding NBS DNA”: median about -0.1, highest 2% from about 0.36 on). This excerpt belongs to a sample that is enriched for the highest values.
# B1: Caulobacter ParB omega fusion; a variant is named by its letters at X, in order, B8GW30 (parent)
# chain: MESVVVGEPGMSEGRRGLGRGLSALLGEVDAAPAQAPGEQLGGSREAPIEILQRNPDQPRRTFREEDLEDLSNSIREKGVLQPILVRPSPDTAGEYQIVAGERAWRAAQRAGLKTVPIMVRELDDLAVLEIGIIENVQRADLNVLEEALSYKVLMEKFERTQENIAQTIGKSXSHVANXMRLLXLPDEVQSYLVSGELTAXHARAIAAAADPVALAKQIIEGGLSVRETEALARKAPNLSAGKSKGGRPPRVKDTDTQALESDLSSVLGLDVSIDHRGSTGTLTITYATLEQLDDLCNRLTRGI
# Variants of: B1
# Test: one-hybrid fitness for binding NBS DNA (the Noc-binding site; scaled: cognate 1, non-cognate 0); higher = stronger binding
# Conditions: with NBS DNA site
# In short: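 Fitness is the rescaled log change in variant-to-wild-type read ratio, measured by Illumina sequencing of plasmids before and after bacterial one-hybrid selection. The scale puts cognate at 1 and non-cognate at 0. Selection of Caulobacter ParB libraries, four specificity codons randomised, took place in E. coli USO with a HIS3 reporter, site 19 bp from the promoter, over 48 hours at 37°C on M9-minus-histidine with 0.1 mM IPTG and 5 mM 3-AT.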
row,Variant,one-hybrid fitness for binding NBS DNA
1,YGDI,≤ 0.2
2,FTRD,≤ 0.2
3,NWLT,≤ 0.2
4,YDPL,≤ 0.2
5,LENS,≤ 0.2
6,ALND,≤ 0.2
7,TGNW,≤ 0.2
8,KHVR,≤ 0.2
9,NKKR,0.3
10,KTVR,≤ 0.2
11,KKKT,0.427
12,KKKR,0.523
13,KKVT,≤ 0.2
14,NKKT,≤ 0.2
15,KKVR,≤ 0.2
16,KTKR,0.555
17,KHKS,≤ 0.2
18,KHKR,0.396
19,KTKP,≤ 0.2
20,SSSH,≤ 0.2
21,GTSM,≤ 0.2
22,MDYV,≤ 0.2
23,FTRY,≤ 0.2
24,SQTT,≤ 0.2

row,Variant,one-hybrid fitness for binding NBS DNA
1,RWDE,≤ 0.2
2,GLVI,≤ 0.2
3,CLLR,≤ 0.2
4,FWDR,≤ 0.2
5,SYYR,≤ 0.2
6,FWPR,0.486
7,NMKR,0.201
8,DYKR,≤ 0.2
9,KMVR,≤ 0.2
10,KYKR,0.414
11,SYVR,≤ 0.2
12,SYKR,0.378
13,FWPP,≤ 0.2
14,KYYR,≤ 0.2
15,KMKR,0.4
16,RDNL,≤ 0.2
17,KNNH,≤ 0.2
18,FMCG,≤ 0.2
19,KYLR,≤ 0.2
20,VTMQ,≤ 0.2
21,RNIC,≤ 0.2
22,AMWM,≤ 0.2
23,TRYP,≤ 0.2
24,RGPH,≤ 0.2

row,Variant,one-hybrid fitness for binding NBS DNA
1,VTSA,≤ 0.2
2,MRFI,≤ 0.2
3,CKWS,≤ 0.2
4,KPKR,≤ 0.2
5,KQKR,0.425
6,KSKR,0.342
7,NQKR,≤ 0.2
8,FPKR,≤ 0.2
9,KKVS,≤ 0.2
10,KKKN,≤ 0.2
11,KKKS,0.425
12,DQKR,≤ 0.2
13,FCKR,0.392
14,FSKR,0.218
15,KCKR,0.397
16,YLQM,≤ 0.2
17,MIYY,≤ 0.2
18,WSMT,≤ 0.2
19,YVTI,≤ 0.2
20,WDTC,≤ 0.2
21,QRSV,0.388
22,QMYV,≤ 0.2
23,QMRV,0.45
24,QSYV,≤ 0.2

row,Variant,one-hybrid fitness for binding NBS DNA
1,QADV,≤ 0.2
2,QSRV,0.396
3,QAYV,≤ 0.2
4,QSSV,≤ 0.2
5,QARV,0.376
6,QSDV,≤ 0.2
7,QCSV,≤ 0.2
8,QMDV,≤ 0.2
9,QYAA,0.237
10,RQRI,≤ 0.2
11,SPGV,≤ 0.2
12,RRPE,≤ 0.2
13,QMVE,≤ 0.2
14,VKVA,≤ 0.2
15,CPHR,≤ 0.2
16,FHQR,≤ 0.2
17,QPQV,≤ 0.2
18,DFQV,≤ 0.2
19,QCAV,≤ 0.2
20,QCCV,≤ 0.2
21,SFQV,0.447
22,QRQV,0.397
23,QRFV,0.275
24,QCQV,≤ 0.2

row,Variant,one-hybrid fitness for binding NBS DNA
1,QRAV,0.424
2,SFRV,≤ 0.2
3,QRCV,0.406
4,QPCV,≤ 0.2
5,SHME,≤ 0.2
6,HLRR,≤ 0.2
7,GKSS,≤ 0.2
8,QVST,0.318
9,ALAR,≤ 0.2
10,NTES,≤ 0.2
11,QCYV,≤ 0.2
12,QPRV,≤ 0.2
13,QCRV,0.525
14,QTDV,≤ 0.2
15,QKRV,0.41
16,QKDV,≤ 0.2
17,QSGV,≤ 0.2
18,QTRV,0.576
19,QRGV,0.452
20,QKYV,≤ 0.2
21,QCGV,0.221
22,QTYV,≤ 0.2
23,LALN,≤ 0.2
24,NRHK,≤ 0.2

row,Variant,one-hybrid fitness for binding NBS DNA
1,IQAC,≤ 0.2
2,EASL,≤ 0.2
3,KDSS,≤ 0.2
4,WRLM,≤ 0.2
5,VHFW,≤ 0.2
6,QRHV,0.439
7,QHRV,0.378
8,QRNV,0.453
9,QRYV,0.348
10,QREV,≤ 0.2
11,QRRV,0.574
12,QHYV,≤ 0.2
13,QPHV,≤ 0.2
14,QCHV,0.214
15,QHQV,≤ 0.2
16,QCNV,≤ 0.2
17,QRDV,≤ 0.2
18,KSRF,≤ 0.2
19,EDAY,≤ 0.2
20,VSIE,≤ 0.2
21,RVLI,≤ 0.2
22,FHTT,≤ 0.2
23,NSFQ,≤ 0.2
24,LEVT,≤ 0.2

row,Variant,one-hybrid fitness for binding NBS DNA
1,QSST,0.424
2,QLSH,≤ 0.2
3,QSSN,≤ 0.2
4,QAST,0.395
5,QASD,≤ 0.2
6,QASN,≤ 0.2
7,QHST,0.446
8,QGST,≤ 0.2
9,QLST,0.413
10,QLSS,0.317
11,QHSC,≤ 0.2
12,QHSQ,≤ 0.2
13,TKRI,≤ 0.2
14,FEYS,≤ 0.2
15,SKTD,≤ 0.2
16,HPSA,≤ 0.2
17,RYAA,≤ 0.2
18,WFRC,≤ 0.2
19,AMMM,≤ 0.2
20,SFTI,≤ 0.2
21,QIST,0.311
22,QPST,≤ 0.2
23,QCST,0.553
24,KDHS,≤ 0.2

row,Variant,one-hybrid fitness for binding NBS DNA
1,QTVT,0.517
2,QTKT,0.883
3,DTKT,≤ 0.2
4,NTKT,≤ 0.2
5,IWTS,≤ 0.2
6,SWRY,≤ 0.2
7,VSWL,≤ 0.2
8,RRRC,0.39
9,RKYC,≤ 0.2
10,MVER,0.34
11,RKRC,0.4
12,RRYC,0.313
13,RKDC,≤ 0.2
14,RRDC,0.318
15,MVES,≤ 0.2
16,MVEC,0.453
17,RRWC,0.393
18,RSWC,≤ 0.2
19,RCWC,≤ 0.2
20,RQIE,≤ 0.2
21,ITGG,≤ 0.2
22,VFDW,≤ 0.2
23,QNAP,≤ 0.2
24,SDVV,≤ 0.2

row,Variant,one-hybrid fitness for binding NBS DNA
1,ANIL,≤ 0.2
2,GEAG,≤ 0.2
3,AWVG,≤ 0.2
4,LYSD,≤ 0.2
5,VKHG,≤ 0.2
6,FRVT,≤ 0.2
7,LRPY,≤ 0.2
8,RCRC,0.391
9,RPRC,≤ 0.2
10,RSRC,0.355
11,AGSH,≤ 0.2
12,ISGM,≤ 0.2
13,RNKN,≤ 0.2
14,RNDS,≤ 0.2
15,RNVR,≤ 0.2
16,RNRR,0.504
17,RNVS,≤ 0.2
18,RNKH,0.237
19,RNNS,0.388
20,RNYR,≤ 0.2
21,RNNP,≤ 0.2
22,RNIR,≤ 0.2
23,RNKS,0.489
24,RNKR,0.535

row,Variant,one-hybrid fitness for binding NBS DNA
1,GHAT,≤ 0.2
2,RHRC,0.295
3,IAAT,≤ 0.2
4,AKCT,≤ 0.2
5,RNNR,0.381
6,RNDR,≤ 0.2
7,RNND,≤ 0.2
8,TPFG,≤ 0.2
9,MWSR,≤ 0.2
10,HRYM,≤ 0.2
11,RCVC,≤ 0.2
12,RRKC,0.375
13,RPVC,≤ 0.2
14,RRHC,0.363
15,RRLC,0.301
16,RRVC,0.414
17,PACV,≤ 0.2
18,QHSI,≤ 0.2
19,QQFF,≤ 0.2
20,KQRS,0.224
21,QQQH,≤ 0.2
22,QQQN,≤ 0.2
23,QQRS,0.714
24,QQRF,0.387

row,Variant,one-hybrid fitness for binding NBS DNA
1,QQQS,0.428
2,QQRD,0.286
3,QQYF,≤ 0.2
4,QQRP,0.312
5,QQRH,0.645
6,QQRL,0.329
7,DWKY,≤ 0.2
8,RGQM,≤ 0.2
9,NLNF,≤ 0.2
10,VHRM,≤ 0.2
11,GFMT,≤ 0.2
12,YDNR,≤ 0.2
13,NHAS,≤ 0.2
14,GPQT,≤ 0.2
15,EHTR,≤ 0.2
16,QQSN,≤ 0.2
17,QQWS,0.397
18,QQWG,≤ 0.2
19,QQWF,≤ 0.2
20,QQRN,0.466
21,QQSH,0.208
22,QQYN,≤ 0.2
23,QQSS,0.436
24,QQHN,≤ 0.2

row,Variant,one-hybrid fitness for binding NBS DNA
1,QQDN,≤ 0.2
2,QQHD,≤ 0.2
3,QQHS,0.476
4,AVSG,≤ 0.2
5,DTKE,≤ 0.2
6,VVTF,≤ 0.2
7,TFLI,≤ 0.2
8,TFAN,≤ 0.2
9,CKWT,≤ 0.2
10,QQGS,0.443
11,QQGN,≤ 0.2
12,QQNM,0.206
13,QQGP,≤ 0.2
14,QQYS,0.406
15,QQLH,0.22
16,QQLP,≤ 0.2
17,QQNS,0.515
18,QQLS,0.373
19,QQDS,0.282
20,DMCG,≤ 0.2
21,LNDN,≤ 0.2
22,HIRY,≤ 0.2
23,MHFS,≤ 0.2
24,ATTP,≤ 0.2

row,Variant,one-hybrid fitness for binding NBS DNA
1,ESGF,≤ 0.2
2,LAAR,≤ 0.2
3,SNHH,≤ 0.2
4,VFVQ,≤ 0.2
5,PNVF,≤ 0.2
6,NEKR,≤ 0.2
7,QQFS,0.284
8,QQAS,0.435
9,QQAM,≤ 0.2
10,VHVQ,≤ 0.2
11,TYPP,≤ 0.2
12,SRMD,≤ 0.2
13,YAHL,≤ 0.2
14,NRKT,0.213
15,QRVT,0.69
16,DRKT,≤ 0.2
17,QRKT,0.848
18,SAIP,≤ 0.2
